ABHD5 PLIN5 PPI: inhibitors of human ABHD5-perilipin-5 interaction; Split G. princeps luciferase complementation, luminescence, 4 h; inhibition, % at 4 µM; hit rate 0.78% among 360,000; AID 602281;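 active means inhibition above the mean inhibition across every tested compound plus 3 SD, cut at about 22% in these data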
MBD2 inh: blocks human MBD2 binding to methylated DNA; Q9UBB5; TR-FRET, MBD2 binding to methylated oligonucleotide; inhibition, % at 4.4 µM; hit rate 0.31% among 370,000; AID 686964; in the data active means inhibition above about 13%
rCAG RNA binder: molecules binding r(CAG) RNA repeats; r(CAG) RNA repeat, TO-PRO-1 dye displacement fluorescence; inhibition, % at 3 µM; hit rate 1.3% among 370,000; AID 651821;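 active means inhibition above the plate cutoff, the mean of all test compounds on that plate plus 3 SD, cut at about 35% in these data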;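 further: higher means more dye released from RNA so lower well fluorescence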
LEDGF integ inh: blocks HIV-1 LEDGF/p75-dependent DNA integration; TR-FRET IN-LEDGF/p75 DNA integration, Eu/Cy5; inhibition, % at 3.7 µM; hit rate 0.64% among 370,000;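 active means inhibition above the screen-wide mean plus 3 SD, cut at about 13% in these data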;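 further: signal is the Cy5 over europium emission ratio at 671 and 618 nm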
UHRF1 MBD2 ctr: UHRF1 methyl-DNA binding inhibition. Q96T88. UHRF1 binding to methylated oligo, TR-FRET. inhibition, % at 4.4 µM. hit rate 0.75% among 370,000. AID 687016; in the data active means inhibition above about 21%;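 further: UHRF1 SRA domain binding a hemimethylated CpG hairpin DNA probe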
PRMT1 FP inh: blocks human protein arginine methyltransferase 1; recombinant PRMT1, activity-based probe fluorescence polarization; inhibition, % at 2.79 µM; hit rate 1.3% among 370,000;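 active means inhibition above about 21% made by adding two undisclosed values, limit read from the data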
Target sequence (Q99873 whole entry, looked up): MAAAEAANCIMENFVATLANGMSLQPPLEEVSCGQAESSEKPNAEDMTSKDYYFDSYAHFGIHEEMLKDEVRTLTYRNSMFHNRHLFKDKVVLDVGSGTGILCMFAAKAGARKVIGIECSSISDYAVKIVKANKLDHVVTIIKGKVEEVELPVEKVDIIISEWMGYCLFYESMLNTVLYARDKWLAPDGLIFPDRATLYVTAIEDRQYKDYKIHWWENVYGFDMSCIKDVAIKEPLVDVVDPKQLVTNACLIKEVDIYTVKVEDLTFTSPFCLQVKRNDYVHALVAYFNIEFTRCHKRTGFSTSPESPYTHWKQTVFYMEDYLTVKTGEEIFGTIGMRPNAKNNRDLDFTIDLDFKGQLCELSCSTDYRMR
PRMT1 confirm: confirmation of human PRMT1 inhibitors; recombinant His-PRMT1, activity-based probe fluorescence polarization; hit rate 42% among 3,300; inhibition, % at 2.79 µM; shares compounds with PRMT1 FP inh;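 active means mean inhibition across replicates above the hit cutoff derived for the earlier primary screen, cut at about 22% in these data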
Hits are given with their value. Shown are actives, neighbours in structure and some others; about 4.1% of the full set was active somewhere.

How did COc1ccc(NS(=O)(=O)c2ccc(F)c(Cl)c2)cn1 do in these assays?
ABHD5 PLIN5 PPI: inactive; MBD2 inh: inactive; rCAG RNA binder: inactive; LEDGF integ inh: inactive; UHRF1 MBD2 ctr: inactive; PRMT1 FP inh: 37; PRMT1 confirm: inactive

How did C=CCn1c(SCc2c(C)noc2C)nc2sc3c(c2c1=O)CCCC3 do in these assays?
ABHD5 PLIN5 PPI: inactive; MBD2 inh: inactive; rCAG RNA binder: inactive; LEDGF integ inh: inactive; UHRF1 MBD2 ctr: inactive; PRMT1 FP inh: inactive

Results for CCn1c(-c2cccs2)nc2ccccc21 ?
ABHD5 PLIN5 PPI: inactive; MBD2 inh: inactive; rCAG RNA binder: inactive; LEDGF integ inh: inactive; UHRF1 MBD2 ctr: inactive; PRMT1 FP inh: inactive

What do the screens show for `CCN(CC)CCCNC(=S)N(CCO)Cc1cc2cc3c(cc2[nH]c1=O)OCCO3`?
ABHD5 PLIN5 PPI: inactive; MBD2 inh: inactive; rCAG RNA binder: inactive; LEDGF integ inh: inactive; UHRF1 MBD2 ctr: inactive; PRMT1 FP inh: inactive

What do the screens show for `O=S(=O)(Nc1ccc(O)c(NS(=O)(=O)c2ccccc2)c1)c1ccccc1`?
ABHD5 PLIN5 PPI: inactive; MBD2 inh: inactive; rCAG RNA binder: inactive; LEDGF integ inh: inactive; UHRF1 MBD2 ctr: inactive; PRMT1 FP inh: 31; PRMT1 confirm: inactive

What do the screens show for `Nc1[nH]c(C(=O)c2ccccc2)c(-c2ccccn2)c1C(=O)c1c[nH]c2ccc(Br)cc12`?
MBD2 inh: inactive; LEDGF integ inh: inactive; UHRF1 MBD2 ctr: inactive; PRMT1 FP inh: 27; PRMT1 confirm: inactive

What do the screens show for `Cc1ccc(CNC(=O)COc2ccc(C)nc2[N+](=O)[O-])cc1`?
ABHD5 PLIN5 PPI: inactive; MBD2 inh: inactive; rCAG RNA binder: inactive; LEDGF integ inh: inactive; UHRF1 MBD2 ctr: inactive; PRMT1 FP inh: inactive

What do the screens show for `CCOC(=O)[C@]12CCCCC/C=C\1N(Cc1ccc(OC)cc1)C(=O)[C@H]2CC(=O)N1CCCC1`?
MBD2 inh: inactive; rCAG RNA binder: inactive; LEDGF integ inh: inactive; UHRF1 MBD2 ctr: inactive; PRMT1 FP inh: inactive

What do the screens show for `CCOC(=O)C1=C(N)Oc2c(c(=O)[nH]c3ccccc23)C1c1ccccc1` (centres undefined)?
ABHD5 PLIN5 PPI: inactive; MBD2 inh: inactive; rCAG RNA binder: inactive; LEDGF integ inh: inactive; UHRF1 MBD2 ctr: inactive; PRMT1 FP inh: 58; PRMT1 confirm: inactive

Results for Nn1c(SCC(=O)Nc2ccc(OCc3ccccc3)cc2)nnc1-c1cc(-c2ccc(F)cc2)n[nH]1 ?
MBD2 inh: inactive; rCAG RNA binder: inactive; LEDGF integ inh: inactive; UHRF1 MBD2 ctr: inactive; PRMT1 FP inh: inactive

What do the screens show for `OC(c1ccccc1)(c1ccccc1)C1CCN(CCCOc2cccc(C(F)(F)F)c2)CC1`?
MBD2 inh: inactive; rCAG RNA binder: inactive; LEDGF integ inh: inactive; UHRF1 MBD2 ctr: inactive; PRMT1 FP inh: inactive

Results for CC(=O)NC(Cc1ccccc1)C(=O)N1CCN(C(=O)c2ccco2)CC1 (centres undefined) ?
ABHD5 PLIN5 PPI: inactive

How did CC(C)OC(=O)c1ccc(NCc2cc(O)ccc2O)cc1 do in these assays?
ABHD5 PLIN5 PPI: inactive; MBD2 inh: inactive; rCAG RNA binder: inactive; LEDGF integ inh: inactive; UHRF1 MBD2 ctr: inactive; PRMT1 FP inh: 36; PRMT1 confirm: 30

Results for COc1ccccc1NC(=O)CSC(N)=O ?
ABHD5 PLIN5 PPI: inactive; MBD2 inh: inactive; rCAG RNA binder: inactive; LEDGF integ inh: inactive; UHRF1 MBD2 ctr: inactive; PRMT1 FP inh: 81; PRMT1 confirm: 93

Results for Cc1ccc(S(=O)(=O)N2[C@@H](c3cccc(C)c3)C(C(=O)O)=C[C@H]2C(C)(C)C)cc1 ?
ABHD5 PLIN5 PPI: inactive; MBD2 inh: inactive; rCAG RNA binder: inactive; LEDGF integ inh: inactive; UHRF1 MBD2 ctr: inactive; PRMT1 FP inh: inactive

Results for c1ccc(-c2cc3c(N4CCCC4)ncnc3s2)cc1 ?
ABHD5 PLIN5 PPI: inactive; MBD2 inh: inactive; rCAG RNA binder: inactive; LEDGF integ inh: inactive; UHRF1 MBD2 ctr: inactive; PRMT1 FP inh: 40; PRMT1 confirm: inactive

What do the screens show for `O=C(CSc1nc2[nH]c(=O)cc(O)c2s1)Nc1nccs1`?
ABHD5 PLIN5 PPI: inactive; MBD2 inh: inactive; rCAG RNA binder: inactive; LEDGF integ inh: inactive; UHRF1 MBD2 ctr: inactive; PRMT1 FP inh: 25; PRMT1 confirm: inactive

What do the screens show for `O=C(CCc1ccccc1)N[C@H]1[C@@H](OC(=O)C2CC2)CCC[C@@]12C(=O)N(Cc1ccccc1)c1ccccc12`?
MBD2 inh: inactive; rCAG RNA binder: inactive; LEDGF integ inh: inactive; UHRF1 MBD2 ctr: inactive; PRMT1 FP inh: inactive

What do the screens show for `COc1cc2ccccc2cc1C(=O)NNC(=O)c1ccccc1O`?
ABHD5 PLIN5 PPI: inactive; MBD2 inh: inactive; rCAG RNA binder: inactive; LEDGF integ inh: inactive; UHRF1 MBD2 ctr: inactive; PRMT1 FP inh: 39.5; PRMT1 confirm: inactive

Results for Cc1ccc(C(=O)NC2CCS(=O)(=O)C2)cc1S(=O)(=O)N1CCOCC1 (centres undefined) ?
ABHD5 PLIN5 PPI: inactive; MBD2 inh: inactive; rCAG RNA binder: inactive; LEDGF integ inh: inactive; UHRF1 MBD2 ctr: inactive; PRMT1 FP inh: inactive

How did O=C(O)CCCNS(=O)(=O)Cc1ccccc1 do in these assays?
ABHD5 PLIN5 PPI: inactive; MBD2 inh: inactive; rCAG RNA binder: inactive; LEDGF integ inh: inactive; UHRF1 MBD2 ctr: inactive; PRMT1 FP inh: inactive

How did CCOC(=O)c1cc2c(=O)n3ccccc3nc2n(CC(C)C)c1=NC(=O)c1ccco1 do in these assays?
ABHD5 PLIN5 PPI: inactive; MBD2 inh: inactive; rCAG RNA binder: inactive; LEDGF integ inh: inactive; UHRF1 MBD2 ctr: inactive; PRMT1 FP inh: inactive

What do the screens show for `Cc1cccc2sc(N(CCCN(C)C)C(=O)c3ccc4ncsc4c3)nc12`?
ABHD5 PLIN5 PPI: inactive; MBD2 inh: inactive; rCAG RNA binder: inactive; LEDGF integ inh: inactive; UHRF1 MBD2 ctr: inactive; PRMT1 FP inh: 29; PRMT1 confirm: inactive

How did Nn1c(SCc2cn3cc(Cl)ccc3n2)nnc1-c1ccncc1 do in these assays?
ABHD5 PLIN5 PPI: inactive; MBD2 inh: inactive; rCAG RNA binder: inactive; LEDGF integ inh: inactive; UHRF1 MBD2 ctr: inactive; PRMT1 FP inh: 25.0; PRMT1 confirm: 39.8

What do the screens show for `COc1ccc(/C=c2/sc3n(c2=O)C(c2ccccc2OC)C2=C(N=3)c3ccccc3CC2)cc1O` (centres undefined)?
ABHD5 PLIN5 PPI: inactive; MBD2 inh: inactive; rCAG RNA binder: inactive; LEDGF integ inh: inactive; UHRF1 MBD2 ctr: inactive; PRMT1 FP inh: inactive

How did CC(=O)c1c(C)[nH]c(=S)c(C#N)c1-c1ccc(Cl)cc1 do in these assays?
ABHD5 PLIN5 PPI: inactive; MBD2 inh: inactive; rCAG RNA binder: inactive; LEDGF integ inh: inactive; UHRF1 MBD2 ctr: inactive; PRMT1 FP inh: inactive

How did COc1cccc(NC(=O)NC2CCCCN(Cc3ccccc3C)C2=O)c1 (centres undefined) do in these assays?
MBD2 inh: inactive; rCAG RNA binder: inactive; LEDGF integ inh: inactive; UHRF1 MBD2 ctr: inactive; PRMT1 FP inh: inactive

Bioassay records (PubChem)
